Measurements taken from PubChem BioAssay AID1053 (University of Pittsburgh Molecular Library Screening Center, 2008).
Active and inactive are the calls of the source. How the calls were made is not given here.

Biological target: Serine/threonine-protein kinase PLK1 (Homo sapiens) (UniProt P53350)
Experiment: Plk1 polo box domain binding inhibitors, SAR follow-up, biochemical, fluorescence polarization, purchased analogs (AID 1053)
Settings: Plk1 PBD fluorescence polarization peptide binding; at 20 µM; active compounds read high

Chain of Serine/threonine-protein kinase PLK1 (Homo sapiens) (P53350 whole entry, looked up, the tested form may be a part): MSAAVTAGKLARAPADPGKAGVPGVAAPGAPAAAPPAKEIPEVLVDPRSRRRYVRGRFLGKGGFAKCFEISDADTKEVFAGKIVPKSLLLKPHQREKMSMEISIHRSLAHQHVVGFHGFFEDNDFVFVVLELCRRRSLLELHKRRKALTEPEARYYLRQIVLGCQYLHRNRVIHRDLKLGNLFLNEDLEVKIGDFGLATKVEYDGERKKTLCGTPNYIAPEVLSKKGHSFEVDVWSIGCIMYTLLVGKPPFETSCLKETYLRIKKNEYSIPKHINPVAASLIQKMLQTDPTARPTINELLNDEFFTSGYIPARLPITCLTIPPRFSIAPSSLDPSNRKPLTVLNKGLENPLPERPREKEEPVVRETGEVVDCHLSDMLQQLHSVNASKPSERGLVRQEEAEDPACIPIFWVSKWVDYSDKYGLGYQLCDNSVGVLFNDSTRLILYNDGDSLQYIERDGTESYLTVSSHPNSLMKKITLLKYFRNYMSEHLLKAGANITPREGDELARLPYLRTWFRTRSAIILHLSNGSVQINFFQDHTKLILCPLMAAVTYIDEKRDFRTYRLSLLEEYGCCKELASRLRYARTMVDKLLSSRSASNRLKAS

inhibition, inactive:
CCOC(=O)c1ccc(NC(=O)c2cc(=O)[nH]c3ccccc23)cc1 -81.3%
CC(=O)N(CN1C(=O)c2ccccc2C1=O)c1cccc(F)c1 -51.8%
CCOc1ccc(-c2nc3c(=O)n(C)c(=O)nc-3n(C)n2)cc1OC 34.4%
O=c1[nH]c2c(c(O)c1-c1ccccc1)c(=O)n(-c1ccccc1)c(=O)n2-c1ccccc1 -40.4%
Cn1c(=O)[nH]c2nnc(-c3ccccc3)nc2c1=O -31%
COc1ccc(N(CN2C(=O)c3ccccc3C2=O)C(=O)C(F)(F)F)cc1 -44.5%
CC(=O)N(CN1C(=O)c2ccccc2C1=O)c1cccc(C)c1 -35.8%
CCCCCC(=O)N(CN1C(=O)c2ccccc2C1=O)c1ccccc1OC -35.4%
CC(=O)N(/N=C1\Sc2ccccc2C1=O)c1ccccc1I -47.1%
CC(=O)N(/N=C1\Sc2ccccc2C1=O)c1cc(C)ccc1C 33%
CC(=O)N(CN1C(=O)c2ccc([N+](=O)[O-])cc2C1=O)c1ccc(Oc2ccccc2)cc1 -28.5%
CCOC(=O)c1ccc(N=Cc2c(O)n(Cc3ccccc3)c(=O)[nH]c2=O)cc1 -22.9%
CCn1c(N/C(O)=C/C(O)(C(F)(F)F)C(F)(F)F)nc2ccccc21 -49.9%
CC(=O)N(/N=C1\Sc2ccccc2C1=O)c1ccc(Br)cc1 34.2%
COc1ccc(C(=O)COC(=O)c2ccc(NC(=O)c3ccccc3)cc2)cc1 40.3%
